In assay [1] the target is KiSS-1 receptor (Homo sapiens) (UniProt Q969F8). The assay can be described thus: Human kisspeptin (KISS1R) small molecule agonists, calcium flux assay in KISS1R-HEK293 cells (AID 1920064; active = well fitted activation curve with a large enough effect in the repeat runs). Put shortly:
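Intracellular calcium mobilization in KISS1R-HEK293 cells was recorded by fluorescence (Ex/Em 480/540) for 3 min following compound addition to cells pre-loaded 1 h with calcium dye.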

A short description of assay [2]: G protein-coupled receptor (GPCR) small molecule agonists, calcium flux assay: HEK293 wild type cell line counter screen (AID 1920065). Put shortly: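 In this agonist-mode screen, ATP is the positive control and DMSO the vehicle. Cells grow 18 h before a 1 h dye incubation at 37 C; signal is taken at Ex/Em 480/540 over 3 min.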
Background: A change in cytosolic calcium serves as a functional read-out for many receptors and channels.

Assay [3] is described as follows: p53 small molecule agonists, cell-based qHTS assay with human liver microsomes (AID 1963577). Put shortly: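 In this qHTS, p53 response-element beta-lactamase cells receive test compound together with a microsome/NADPH activating system (0.5 mg/mL final each) and are incubated 16 h at 37 C before LiveBLAzer fluorescence detection.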
In general terms: In qHTS, concentration-response curves come from the screen itself.

Assay [4] in a line: p53 small molecule agonists, cell-based qHTS assay with rat liver microsomes (AID 1963578). Put shortly:
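Agonist mode in p53RE-bla reporter cells, with compounds co-incubated 16 h at 37 C alongside 0.5 mg/mL rat liver microsomes and 0.5 mg/mL NADPH (final), followed by a 2 h LiveBLAzer detection step.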

The nature of assay [5]: p53 small molecule agonists, cell-based qHTS assay with rat liver microsomes: qHTS cell viability counter screen (AID 1963580). Also: nearly all actives have a fitted effect of over 45% in size. Put shortly:
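HCT-116 p53RE-bla, 4,000 cells/well, 5 h pre-incubation; cpd + rat liver microsomes 0.5 mg/mL + NADPH 0.5 mg/mL (final); 16 h, 37 C; CellTiter-Glo, 30 min RT; luminescence.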

Assay [6] can be described thus: p53 small molecule agonists, cell-based qHTS assay: qHTS cell viability counter screen (AID 1963581). Also: nearly all actives have a fitted effect of over 45% in size. Also: potency is read from the fitted curve at half-maximal effect. Put shortly: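 Compounds are pinned onto HCT-116 p53RE-bla cells and left 16 h at 37 C. Following the reporter FRET read, ATP is quantified by CellTiter-Glo luminescence after 30 min at room temperature.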
In assay [7] the target is 5-hydroxytryptamine receptor 2A (Homo sapiens) (UniProt P28223). Kind of assay: 5-hydroxytryptamine receptor 2A (HTR2A) small molecule agonists, cell-based qHTS assay (AID 1963587). Also: nearly all actives have a fitted effect of over 30% in size. Also: potency is read from the fitted curve at half-maximal effect. Put shortly:
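Kinetic calcium-flux fluorescence (2 min, 1 sec intervals) after compound addition in agonist mode. HTR2A-CHO cells were cultured 18 h, then dye-loaded 1 h at 37 C.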

Assay [8] deals with Muscarinic acetylcholine receptor M1 (Homo sapiens) (UniProt P11229). The assay can be described thus: Cholinergic receptor muscarinic 1 (CHRM1) small molecule antagonists, cell-based qHTS assay (AID 1963588). Also: nearly all actives have a fitted effect of over 40% in size. Also: potency is read from the fitted curve at half-maximal effect. Put shortly:
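CHRM1-CHO calcium-flux assay, antagonist mode. Cells were seeded 18 h, dye-loaded 1 h at 37 C and given compound for 5 min at RT, then acetylcholine was added at 50nM. FDSS fluorescence was read 3 min; 15 concentrations, three runs.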

The target is the same in assay [9]. Kind of assay: Cholinergic receptor muscarinic 1 (CHRM1) small molecule agonists, cell-based qHTS assay (AID 1963589). Also: nearly all actives have a fitted effect of over 35% in size. Put shortly:
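Stable CHRM1-CHO cells (human receptor) were incubated 18 h, dye-loaded for 1 h at 37 C and exposed to test compounds for agonist activity, with calcium-dependent fluorescence followed kinetically.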

Assay [10] in a line: cAMP Responsive Elements (CRE) small molecule antagonists, cell-based qHTS assay (AID 1963591; active = well fitted inhibition curve with a large enough effect in the signal ratio in the repeat runs, not every such curve was filed as active; the % refers to the signal ratio; also: potency is read from the fitted curve at half-maximal effect). Put shortly:
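qHTS in CRE-bla HEK 293T cells: compound in DMSO, then 0.25 uM NKH477 (final), 3 h at 37 °C/5% CO2; beta-lactamase FRET read-out after 2 h substrate incubation.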

For assay [11], the target named is Beta-2 adrenergic receptor (Homo sapiens) (UniProt P07550). The assay can be described thus: Adrenergic beta2 receptor (ADRB2) small molecule antagonists, cell-based qHTS assay (AID 1963592). Also: series mostly up to about 92 µM; nearly all actives have a fitted effect of over 50% in size. The gist of the method:
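Cells (CHO, stable ADRB2 overexpression) incubated 18-20hr at 37C; compounds added from DMSO; agonist mix (1nM isoproterenol, 100uM IBMX, 25uM Ro-20-1724) added; 0.5hr RT; d2-cAMP and anti-cAMP-cryptate added; 1hr RT; 665/615 nm read.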

Assay [12] shares this target. The assay can be described thus: Adrenergic beta2 receptor (ADRB2) small molecule agonists, cell-based qHTS assay (AID 1963593).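 Also: CHO cells stably overexpressing human ADRB2.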 Put shortly: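 CHO cells stably over-expressing ADRB2 were plated overnight at 37C, then dosed with compounds plus a stimulation mix containing 100uM IBMX and 25uM Ro-20-1724 for 0.5hr at room temperature. cAMP was measured by HTRF competition, 1hr.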

In assay [13] the target is D(2) dopamine receptor (Homo sapiens) (UniProt P14416). The assay can be described thus: Dopamine D2 receptor (DRD2) small molecule agonists, cell-based qHTS assay (AID 1963594). Also: nearly all actives have a fitted effect of over 35% in size. Put shortly: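 cAMP accumulation in DRD2-HEK293 cells measured by HTRF after 1 h detection; compounds added 10 min before NKH477 (200nM […]) forskolin-analogue stimulation, 30 min at room temperature, with Ro20-1724 present at 0.1 mM final.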
Sequence of D(2) dopamine receptor (Homo sapiens) (P14416 whole entry, looked up): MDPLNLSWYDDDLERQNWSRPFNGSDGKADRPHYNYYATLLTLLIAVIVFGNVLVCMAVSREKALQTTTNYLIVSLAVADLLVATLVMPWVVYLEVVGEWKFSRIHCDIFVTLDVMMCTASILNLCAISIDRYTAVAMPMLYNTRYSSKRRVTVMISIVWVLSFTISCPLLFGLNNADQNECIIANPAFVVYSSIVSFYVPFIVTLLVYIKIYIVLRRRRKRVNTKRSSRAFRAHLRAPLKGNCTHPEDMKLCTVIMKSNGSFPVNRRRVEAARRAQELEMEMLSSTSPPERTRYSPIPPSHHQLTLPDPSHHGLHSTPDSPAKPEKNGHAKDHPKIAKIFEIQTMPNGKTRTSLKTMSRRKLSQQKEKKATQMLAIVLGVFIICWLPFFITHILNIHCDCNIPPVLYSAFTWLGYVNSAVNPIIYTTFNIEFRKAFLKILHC

Assay [14] can be described thus: p53 small molecule agonists, cell-based qHTS assay with human liver microsomes: qHTS cell viability counter screen (AID 1963579). Also: nearly all actives have a fitted effect of over 45% in size. Also: potency is read from the fitted curve at half-maximal effect. The gist of the method: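 Metabolically activated exposure: compounds, human liver microsomes and NADPH (0.5 mg/mL final apiece) were added to p53RE-bla cells seeded 5 h earlier, left 16 h at 37 C, and then assessed for viability by CellTiter-Glo luminescence.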

Assay [15] concerns the target 5-hydroxytryptamine receptor 2A (Homo sapiens) (UniProt P28223). Kind of assay: 5-hydroxytryptamine receptor 2A (HTR2A) small molecule antagonists, cell-based qHTS assay (AID 1963586). Also: nearly all actives have a fitted effect of over 45% in size. Also: potency is read from the fitted curve at half-maximal effect. The gist of the method:
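Antagonist-mode intracellular calcium assay: DOI (4 nM) added after 5 min compound pre-incubation at room temperature to dye-loaded HTR2A-CHO cells. Fluorescence followed for 3 min, sampled every second.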

Assay [16] concerns the target Gonadotropin-releasing hormone receptor (Homo sapiens) (UniProt P30968). Kind of assay: Human gonadotropin-releasing hormone receptor (GnRHR) small molecule agonists, calcium flux assay in GnRHR-HEK293 cells (AID 1920063). Also: nearly all actives have a fitted effect of over 35% in size. The gist of the method:
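Tox21-format agonist screen using human GnRHR-expressing HEK293 cells and a fluorescent calcium dye; kinetic 3-min fluorescence reading after compound addition, 15-point concentration series run in triplicate.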

Assay [17] is described as follows: p53 small molecule agonists, cell-based qHTS assay (AID 1963582; active = well fitted activation curve with a large enough effect in the signal ratio in the repeat runs, not every such curve was filed as active; the % refers to the signal ratio). The gist of the method: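 Agonist activity was scored from beta-lactamase FRET fluorescence in p53RE-bla cells treated 16 h at 37 C with compounds in DMSO, substrate incubation being 2 h at room temperature.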
Assay [18] can be described thus: cAMP Responsive Elements (CRE) small molecule agonists, cell-based qHTS assay (AID 1963590). Put shortly: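 FRET-based beta-lactamase readout (LiveBLAzer B/G, 2 h RT) quantified CRE activation in HEK 293T CRE-bla cells after 3 h treatment with DMSO-dissolved compounds.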
The target of assay [19] is D(2) dopamine receptor (Homo sapiens) (UniProt P14416). The assay can be described thus: Dopamine D2 receptor (DRD2) small molecule antagonists, cell-based qHTS assay (AID 1963595; active = well fitted inhibition curve with a large enough effect in the signal ratio in the repeat runs, with a control signal flat; the % refers to the signal ratio). Put shortly: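 Antagonist mode in DRD2-HEK293 cells: after compound addition with 0.1 mM Ro20-1724, cells received quinpirole (12 nM) and NKH477 (200 nM) for 30 min at room temperature; HTRF cAMP read after 1 h detection.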

Values without a mark were called inactive. Inconclusive results are not listed. The source made the active and inactive calls. Unless noted, calls follow the shape of the full dose curve.

These results are taken from PubChem BioAssay (Tox21).
% is scaled to controls: 0 for no effect and ±100 for the full control effect.

Sequence of KiSS-1 receptor (Homo sapiens) (Q969F8 whole entry, looked up): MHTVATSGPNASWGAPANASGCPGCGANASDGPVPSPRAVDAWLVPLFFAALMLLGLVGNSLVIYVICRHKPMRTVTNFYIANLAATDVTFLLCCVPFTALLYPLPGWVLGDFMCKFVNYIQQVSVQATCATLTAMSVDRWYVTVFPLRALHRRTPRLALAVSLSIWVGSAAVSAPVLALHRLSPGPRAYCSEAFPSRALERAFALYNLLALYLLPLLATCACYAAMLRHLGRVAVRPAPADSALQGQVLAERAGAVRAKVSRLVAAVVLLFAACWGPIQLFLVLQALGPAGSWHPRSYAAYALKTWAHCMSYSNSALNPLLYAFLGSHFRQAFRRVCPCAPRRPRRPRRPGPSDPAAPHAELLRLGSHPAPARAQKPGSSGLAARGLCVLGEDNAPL
Sequence of Gonadotropin-releasing hormone receptor (Homo sapiens) (P30968 whole entry, looked up): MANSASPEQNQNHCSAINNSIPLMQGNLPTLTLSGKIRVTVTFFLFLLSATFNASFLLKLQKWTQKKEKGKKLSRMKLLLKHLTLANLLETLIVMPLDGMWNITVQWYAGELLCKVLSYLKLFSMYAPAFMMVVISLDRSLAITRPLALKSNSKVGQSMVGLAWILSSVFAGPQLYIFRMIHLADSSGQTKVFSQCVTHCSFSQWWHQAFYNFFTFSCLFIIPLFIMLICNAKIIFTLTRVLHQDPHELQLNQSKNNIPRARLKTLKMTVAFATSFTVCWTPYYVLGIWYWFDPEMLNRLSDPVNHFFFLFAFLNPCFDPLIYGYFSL
Sequence of Beta-2 adrenergic receptor (Homo sapiens) (P07550 whole entry, looked up): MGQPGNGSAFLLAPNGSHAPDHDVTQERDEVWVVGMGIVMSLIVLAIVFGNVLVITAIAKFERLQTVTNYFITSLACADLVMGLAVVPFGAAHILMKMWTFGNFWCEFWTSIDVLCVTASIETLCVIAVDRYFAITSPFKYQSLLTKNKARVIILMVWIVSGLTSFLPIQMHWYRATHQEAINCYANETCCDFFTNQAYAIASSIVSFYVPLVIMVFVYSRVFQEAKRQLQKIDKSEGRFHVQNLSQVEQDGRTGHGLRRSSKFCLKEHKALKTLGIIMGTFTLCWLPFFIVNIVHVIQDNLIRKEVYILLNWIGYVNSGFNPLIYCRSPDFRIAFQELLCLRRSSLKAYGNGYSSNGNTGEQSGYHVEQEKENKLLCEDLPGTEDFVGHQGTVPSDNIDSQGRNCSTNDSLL
Sequence of 5-hydroxytryptamine receptor 2A (Homo sapiens) (P28223 whole entry, looked up): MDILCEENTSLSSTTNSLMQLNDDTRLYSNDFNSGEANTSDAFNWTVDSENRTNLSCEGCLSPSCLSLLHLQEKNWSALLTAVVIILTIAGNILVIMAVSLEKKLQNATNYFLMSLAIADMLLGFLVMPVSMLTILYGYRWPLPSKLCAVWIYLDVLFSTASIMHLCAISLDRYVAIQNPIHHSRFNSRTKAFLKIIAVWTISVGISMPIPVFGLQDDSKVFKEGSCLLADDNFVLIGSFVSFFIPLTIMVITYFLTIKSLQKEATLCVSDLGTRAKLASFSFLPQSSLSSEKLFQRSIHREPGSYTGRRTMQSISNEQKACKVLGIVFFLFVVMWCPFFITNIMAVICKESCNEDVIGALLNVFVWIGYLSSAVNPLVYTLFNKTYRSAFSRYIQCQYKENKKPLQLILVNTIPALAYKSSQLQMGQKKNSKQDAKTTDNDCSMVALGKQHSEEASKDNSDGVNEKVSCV
Sequence of Muscarinic acetylcholine receptor M1 (Homo sapiens) (P11229 whole entry, looked up): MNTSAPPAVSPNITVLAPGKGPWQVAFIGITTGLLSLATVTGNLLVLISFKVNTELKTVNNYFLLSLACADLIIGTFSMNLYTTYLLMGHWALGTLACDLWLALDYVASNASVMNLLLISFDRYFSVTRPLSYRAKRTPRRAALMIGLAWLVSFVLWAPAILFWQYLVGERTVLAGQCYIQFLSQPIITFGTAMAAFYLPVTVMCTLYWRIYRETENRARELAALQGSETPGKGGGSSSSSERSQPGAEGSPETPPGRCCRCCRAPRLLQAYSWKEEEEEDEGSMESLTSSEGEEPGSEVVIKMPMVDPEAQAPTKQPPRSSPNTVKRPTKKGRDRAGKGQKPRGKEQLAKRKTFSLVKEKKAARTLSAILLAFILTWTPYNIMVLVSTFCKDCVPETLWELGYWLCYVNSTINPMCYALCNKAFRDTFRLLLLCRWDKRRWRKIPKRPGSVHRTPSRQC

`O=CC=C(c1ccccc1)c1ccccc1`: the Potency entry in [1], in assay [2], in [3], in assay [4], in assay [5] and in assay [6] was “inactive” in each case. The Potency entry in assay [7], in [8], in [9], in assay [11], in assay [12] and in assay [13] was “inactive” each time. In addition, in [10], the Potency is 24.5 µM (active).

For `COC(=O)[C@H]1[C@H]2C[C@@H]3c4[nH]c5cc(OC)ccc5c4CCN3C[C@H]2C[C@@H](OC(=O)/C=C/c2ccc(O)c(OC)c2)[C@@H]1OC`, the Potency entry in assay [1], in assay [2], in assay [4], in assay [14], in assay [5] and in assay [6] was “inactive” throughout. Also, the Potency entry in [15], in assay [8], in assay [9] and in [13] was “inactive” throughout. In addition, in assay [7], the Potency was 19 µM (active).

Consider `O=C(O)CN(CCN(CC(=O)O)CC(=O)O)CC(=O)O`, for which, in assay [16], the activity change is 0.111% [at 2.04 µM, stronger effect = higher value]. The activation in [2] was 0.597% [at 2.04 µM]; in assay [3], -9.46% [at 2.33 µM]; in [4] it was -7.74% [at 2.33 µM]; in [17], -4.53% [at 2.33 µM]; in [7], -0.659% [at 2.65 µM]; in assay [9], -0.34% [at 2.72 µM]. The activation is 0.14% [at 3.27 µM] in [18], 11.4% [at 3.27 µM] in assay [12] and 2.74% [at 3.27 µM] in [13]. Moreover, the activity change, negative = cytotoxicity is -15.2% [at 2.33 µM] in [14] and 1.99% [at 2.33 µM] in [6]. For the same molecule, the activity, negative = inhibition in [15] is -0.852% [at 2.12 µM]. Further, the values for the activity change, negative = inhibition in assay [10] and in assay [11] were 1.65% [at 3.27 µM] and 4.71% [at 3.27 µM], respectively.

As to `O=[N+]([O-])c1cc([N+](=O)[O-])c2ccc(S(=O)(=O)O)cc2c1O`, the Potency entry in assay [2], in [14], in assay [5] and in [6] was “inactive” throughout.

As for `N[C@@H](Cc1ccc(O)cc1)C(=O)O`, the activity change in assay [16] was -0.862% [at 5.22 µM, stronger effect = higher value]. Also, the activation is 1.73% [at 5.23 µM] in [2]; 0.614% [at 7.02 µM] in [7]; 0.14% [at 6.97 µM] in [9]; -0.513% [at 8.39 µM] in assay [18]; 15.9% [at 8.39 µM] in [12]. In assay [6], the activity change, negative = cytotoxicity is 14.2% [at 5.99 µM]. In addition, the activity, negative = inhibition is 17.7% [at 5.62 µM] in assay [15] and -1.5% [at 5.58 µM] in assay [8]. For the same molecule, the activity change, negative = inhibition in assay [10] is 0.559% [at 8.39 µM]; in assay [11], -0.134% [at 8.39 µM]; in [19], 0.318% [at 8.38 µM].

As to `O=C1c2ccccc2C(=O)N1CCc1noc(-c2ccc(CN3CCCCCC3)s2)n1`, the Potency entry in assay [16], in assay [2], in [3], in assay [4], in [14] and in [5] was “inactive” throughout. The Potency result in [6], in [15], in assay [7], in assay [9], in [11] and in assay [13] was “inactive” each time. The Potency in [8] is 0.273 µM (active).

As to `CCOc1nc2cccc(C(=O)OC(C)OC(=O)OC3CCCCC3)c2n1Cc1ccc(-c2ccccc2-c2nn[nH]n2)cc1` (configuration not stated), the Potency result in assay [2], in assay [3], in assay [4], in assay [8], in assay [9] and in assay [11] was “inactive” throughout. Also, the Potency entry in assay [12], in assay [13] and in assay [19] was “inactive” throughout. Besides, the Potency in assay [14] is 12.9 µM (active); in [6], 14.5 µM (active).

Regarding `c1ccc(OCc2ccc(CCCN3CCOCC3)cc2)cc1`, the Potency result in assay [1], in assay [3], in [4], in assay [14], in assay [5] and in [6] was “inactive” throughout. The Potency result in assay [7], in assay [9], in assay [18], in [11], in assay [13] and in assay [19] was “inactive” each time. In addition, the figures for the Potency in assay [15] and in assay [8] were 20.5 µM (active) and 2.05 µM (active), respectively.

For `Cc1ccccc1`, the Potency result in [1], in [2], in assay [15], in assay [7], in assay [8] and in assay [10] was “inactive” each time. Also, the Potency entry in [11], in assay [13] and in assay [19] was “inactive” in each case.
